Laboratory results published in PubChem BioAssay AID720697 (Broad Institute, 2013).
Results with a measured potency or affinity are listed apart. Results filed as inconclusive are left out. A number with no mark means an inactive call. The source made the active and inactive calls.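 Rule for the calls: active = signal loss with fitted half-maximal concentration at or below twice the top valid tested dose in every test run; inconclusive = runs disagree, flat 30 to 70% signal loss, or poor fit; inactive = all runs flat, opposite direction, or potency beyond limit.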

test: general mammalian cell viability loss – inhibitor set, cherry-pick, set 2, cytotoxicity control for miR-122 modulator project, dose response (AID 720697); conditions: HEK293T viability, CellTiter-Glo luminescence, 48 h; series mostly up to 26 µM;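 note: 0% = median of neutral control wells and -100% = MG132 positive control wells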

| Structure (SMILES) | outcome | activity change, negative = cytotoxicity |
| --- | --- | --- |
| CC(C)N(C[C@H]1[C@H](c2ccccc2)[C@@H](CO)N1S(C)(=O)=O)C(=O)CN(C)C | inactive | – |
| CN1C(=O)c2cc(NC(=O)Cc3ccccc3)ccc2OC[C@H]2O[C@H](CC(=O)O)CC[C@H]21 | inactive | – |
| COCC(=O)N(C)C[C@H]1Oc2cc(-c3ccccc3F)ccc2S(=O)(=O)N([C@@H](C)CO)C[C@@H]1C | inactive | – |
| CCN(C[C@H]1N[C@@H](CO)[C@@H]1c1ccc(C2=CCCC2)cc1)C(=O)c1cccnc1 | inactive | – |
| Cc1cc(C)cc(NC(=O)c2ccc(CSc3nnc(C)s3)cc2)c1 | inactive | – |
| COc1ccccc1NC(=O)N1CCCCN2[C@H](CO)[C@H](c3ccc(C#CC4CCCC4)cc3)[C@H]2C1 | inactive | – |
| CCC(=O)N1[C@H](CN(C(C)C)S(C)(=O)=O)[C@H](c2ccccc2)[C@@H]1CO | inactive | – |
| CCCCNC(=O)Nc1nnc(-c2ccc(OCC)cc2)o1 | inactive | – |
| C[C@H]1CN([C@@H](C)CO)S(=O)(=O)c2ccc(C#CC3CCCCC3)cc2O[C@@H]1CN(C)C | inactive | – |
| CCCN(C[C@@H]1N[C@@H](CO)[C@H]1c1ccc(-c2cccnc2)cc1)C(C)=O | inactive | – |
| CCOC(=O)c1nc(C)n(-c2ccc(Cl)cc2Cl)n1 | inactive | – |
| Cc1cccc(-n2ncc(Cl)c(Cl)c2=O)c1 | – | -3.19% [at 6 µM] |
| Cc1cc(C(F)F)n2ncc(C(=O)NCCc3ccccc3Cl)c2n1 | inactive | – |
| CN(C)CCNC(=O)C1CC(=O)N(c2ccc(F)c(Cl)c2)C1 (stereo not given) | inactive | – |
| CNC(=O)C[C@@H]1CC[C@H]2[C@@H](COc3ccc(NC(=O)C(C)C)cc3C(=O)N2C)O1 | inactive | – |
| C[C@@H]1CN([C@@H](C)CO)S(=O)(=O)c2ccc(/C=C/c3ccccc3)cc2O[C@@H]1CN(C)C(=O)c1cccnc1 | inactive | – |
| CC(C)(C)c1cc(NCCCn2ccnc2)n2ncc(-c3ccc(Cl)cc3)c2n1 | inactive | – |
| COCC(=O)N(C[C@H]1N[C@@H](CO)[C@@H]1c1ccc(C2=CCCC2)cc1)C(C)C | inactive | – |
| COc1cc(-c2nnc(-c3ccco3)o2)ccc1OCc1ccccc1 | inactive | – |
| CCN(C[C@@H]1[C@@H](c2ccccc2)[C@H](CO)N1C(C)=O)C(=O)NC(C)C | inactive | – |
| CCN(C[C@H]1[C@H](c2ccccc2)[C@H](CO)N1C(=O)COC)S(C)(=O)=O | inactive | – |
| O=C(NC[C@H]1[C@H](c2ccccc2)[C@H](CO)N1CC1CCCC1)c1ccncc1 | inactive | – |
| CC(C)c1ccc(NC(=O)C[C@H]2CC[C@H]3[C@@H](COc4ccc(NC(=O)Nc5ccc(F)c(F)c5)cc4C(=O)N3C)O2)cc1 | inactive | – |
| OCc1ccc(-c2nn(Cc3ccccc3)c3ccccc23)o1 | inactive | – |
| Cc1nn(C)cc1NC(=O)C[C@H]1CC[C@H]2[C@H](COc3ccc(NC(=O)c4cccc(F)c4)cc3C(=O)N2C)O1 | inactive | – |
